Source: PubChem (National Center for Advancing Translational Sciences (NCATS))
An excerpt weighted towards active compounds, which were near 9.3% of everything screened.
NPC1 prom act: activators of NPC1 promoter. 320,000 tested, 2.4% active. Huh7 NPC1 promoter luciferase reporter, 24 h. Potency, µM (doses to about 9.22 µM), for the others: top-dose activation, actives largely listed as activators; further: % of control where 0% means no effect; nearly all actives have a fitted effect of over 60% in size
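Readout is luciferase luminescence, reflecting NPC1 promoter activation in stably transfected Huh7 cells after 24 h compound exposure at 37 °C in reduced-serum medium with 10% FBS.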
Rab9 promoter act: activators of Rab9 promoter | Huh7 Rab9 promoter-luciferase reporter, luminescence, 24 h | Potency, µM (series often up to 9.22 µM), inactives show at the top dose activation, negative = inhibition, usual class: activators | 320,000 tested, 2.8% active | AID 485297; further: % of control where 0% means no effect; nearly all actives have a fitted effect of over 60% in size
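Quantitative HTS format; Huh7 Rab9-luciferase reporter cells (1500/well) receive compound 2 h post-plating, incubate 24 h at 37 °C, then get luciferase reagent for 10 min before luminescence reading.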
ELG1 repair inh: ELG1-dependent DNA repair inhibition; HEK293T ELG1-luciferase reporter, luminescence, 16 h; DNA damage induced by 5-fluorouridine; Potency, µM (top dose mostly 46.1 µM), inactives show top-dose activity change, negative = inhibition, usual class: inhibitors; 330,000 tested, 2.3% active; AID 504467; further: on the % scale 0 is the no-effect control and ±100 the full control effect; nearly all actives have a fitted effect of over 55% in size
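HEK293T cells expressing luciferase-tagged ELG1 (2,000/well) received 5-Fluorouridine plus compound or DMSO for 16 hr at 37 °C. Luciferase was read by ONE-Glo luminescence after 30 min at room temperature.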
SMN2 splice enh: increases expression of the SMN2 splice variant | Potency, µM (titrated, usually from 46.1 µM), for inactives: top-dose activity change, positive = activation, most hits filed as activators | HEK293 SMN2-luciferase splicing reporter, luminescence, 30-36 h | 210,000 tested, 2.8% active | AID 1458; further: % of control where 0% means no effect; nearly all actives have a fitted effect of over 55% in size
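qHTS luciferase splicing reporter: luminescence rises when SMN2 exon 7 is included in transfected HEK293 cells. Compound exposure lasted 30-36 h at 37C, with 4.5 mM final sodium butyrate as control, followed by a ONE-Glo read.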
FLuc modulator: counter-screen for miR-21 project: firefly luciferase inhibitors or activators; P08659; purified FLuc, Km substrates, luminescence inhibition; Potency, µM (series often up to 57.5 µM), inactives show top-dose activity change, negative = inhibition, hits mostly inhibitors; 360,000 tested, 6.9% active; AID 588342;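 further: plate controls were vehicle for no effect and reference inhibitor for full effect; nearly all actives have a fitted effect of over 55% in size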
Target sequence (P08659 whole entry, looked up): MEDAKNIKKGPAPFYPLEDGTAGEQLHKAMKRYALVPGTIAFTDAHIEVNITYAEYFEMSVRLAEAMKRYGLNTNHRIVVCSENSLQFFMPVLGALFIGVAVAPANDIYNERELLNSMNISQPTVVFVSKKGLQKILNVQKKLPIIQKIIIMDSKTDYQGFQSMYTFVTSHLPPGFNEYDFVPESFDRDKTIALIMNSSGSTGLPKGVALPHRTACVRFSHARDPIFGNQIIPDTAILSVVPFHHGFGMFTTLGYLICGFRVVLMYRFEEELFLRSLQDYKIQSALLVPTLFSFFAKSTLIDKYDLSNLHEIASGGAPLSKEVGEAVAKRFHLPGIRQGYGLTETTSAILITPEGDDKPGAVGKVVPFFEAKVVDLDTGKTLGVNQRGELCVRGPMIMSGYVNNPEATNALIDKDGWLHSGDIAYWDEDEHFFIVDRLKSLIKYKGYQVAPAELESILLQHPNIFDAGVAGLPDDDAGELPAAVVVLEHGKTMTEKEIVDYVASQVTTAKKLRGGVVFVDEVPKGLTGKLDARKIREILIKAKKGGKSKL
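Biochemical qHTS of compounds, final roughly 60 µM downward over six points, against 10 nM purified firefly luciferase using Km concentrations of substrates (10 uM D-luciferin, 10 uM ATP) in Tris acetate pH 7.5 buffer; luminescence output.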
ELG1 genotoxic: genotoxicity induction in ELG1-luciferase HEK293T cells. HEK293T ELG1-luciferase reporter, luminescence, 16 h. Potency, µM (top dose mostly 46 µM), inactives show at the top dose activity change, positive = activation, actives largely listed as activators. 330,000 tested, 1.3% active; further: % of control where 0% means no effect; nearly all actives have a fitted effect of over 60% in size
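HEK293T cells expressing luciferase-tagged ELG1 were treated with compound or DMSO for 16 hr at 37°C. Luciferase activity was then read after 30 min with ONE-Glo at room temperature; rising signal flags genetic stress.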
Starred values were filed as active, the others as inactive; ? = inconclusive; / = not tested or not shown; [ ] = remark or other dose. The call rests on the fitted dose curve; in most records, active means well fitted curve in the direction sought with a large enough effect; inconclusive means small, poorly fitted or top-dose-only effect, or another doubt; inactive means no such curve, though single readings can be large; an effect the other way counts as inactive or inconclusive. Potency means the concentration at half of the fitted maximal effect.

SMILES	NPC1 prom act	Rab9 promoter act	ELG1 repair inh	SMN2 splice enh	FLuc modulator	ELG1 genotoxic
O=C(CSCC(=O)Nc1cccc2ccccc12)Nc1cccc2ccccc12	2.4%	-0.3%	?	/	-4.2%	-5.0%
COc1cccc(/C=C/C(=O)c2cccc([N+](=O)[O-])c2)c1OC	8.6%	-7.2%	-1.0%	-1.8%	10.7µM*	?
Cc1nc2ccc(S(=O)(=O)NCC(=O)N3CCCC(C)C3)cc2s1 (centres undefined)	-0.1%	-1.8%	5.2%	-51.1%	-0.6%	-0.3%
Cc1ccc(NC(=O)CSc2nnc(NC(=O)NC3CCCCC3)s2)cc1	/	/	/	/	0.953µM*	/
CCOC(=O)Nc1nnc(-c2ccc(OC)c(OC)c2)s1	-2.5%	5.9%	11.3%	5.62µM*	1.1%	3.9%
O=c1sc(N2CCN(c3ccccc3F)CC2)nc2ccsc12	1.41µM*	0.794µM*	?	12.6µM*	2.69µM*	7.31µM*
Nn1c(COc2ccc(Cl)cc2)nc2ccccc2c1=O	?	?	?	14.1µM*	?	?
O=C(Nc1nnc(SCc2ccccc2)s1)c1cccs1	24.3%	21.0%	?	?	?	14.6µM*
O=C(c1ccc(-c2ccccc2Cl)o1)N1CCN(c2ccccc2O)CC1	11.6%	2.1%	?	/	?	-0.7%
O=C(Nc1ccc(Cl)c(S(=O)(=O)N2CCOCC2)c1)c1ccccc1-c1ccc(C(F)(F)F)cc1	-6.3%	-1.5%	23.1µM*	-14.6%	-1.2%	-2.9%
O=C(NCC1CCN(c2ccc(S(=O)(=O)N3CCOCC3)cc2)CC1)c1ccc(Cl)cc1	-2.9%	-9.6%	20.6µM*	-62.6%	-1.3%	-10.2%
CN(C)S(=O)(=O)c1cccc(NC(=O)c2cnccn2)c1	1.9%	?	8.4%	0.0%	-3.2%	-0.2%
CCOc1ccc(NC(=O)c2sc3ccccc3c2Cl)cc1	/	/	/	-6.4%	-0.3%	/
COc1cccc(/C=N\NC(=O)c2ccc(Cn3cc(Br)c([N+](=O)[O-])n3)o2)c1O	-33.3%	-50.9%	?	/	10.7µM*	11.7%
Cc1ccc(OC(=O)CCC(=O)OCCCC(F)(F)C(F)(F)F)cc1	-2.2%	2.1%	15.6%	-10.6%	-2.0%	-8.8%
COc1ccc(OCCOC(=O)c2cccs2)cc1	1.3%	-8.4%[1.84 µM]	?	0.1%	16.9µM*	23.1µM*
COc1ccc2c(c1)CCc1cn[nH]c1-2	15.0%	6.8%	-0.1%	/	?	-1.3%
Cc1ccc(/C(N)=N/OC(=O)COc2ccccc2Cl)cc1	16.7%	-5.5%	?	22.2%	19µM*	23.1µM*
COc1ccc2cc(C(=O)NCc3ccco3)c(=O)oc2c1	?	?	?	26.8%	6.01µM*	5.8µM*
CCCN(CC(=O)c1cc(C)n(C)c1C)S(=O)(=O)c1cccc(C(F)(F)F)c1	0.5%	-1.0%	-16.1%	-15.9%	-10.1%	-4.4%
Cc1ccc(-c2nc(N=Nc3ccc(O)cc3)n[nH]2)cc1	4.7%	-9.4%	?	25.1µM*	8.49µM*	2.1%
CCCc1nnc(NC(=O)Cc2coc3ccc(C)cc23)s1	/	/	/	4.7%	0.7%	/
O=C(O)c1ccc(-c2ccccc2)[nH]1	-2.8%	-9.7%	0.6%	-16.0%	6.1%	-2.3%
Cc1ccc(N/C(N)=N/c2nc(C)cc(N3CCCCC3)n2)c(C)c1	-44.9%	-38.8%	16.4µM*	-59.7%	-1.9%	-23.6%
CC1CC(C)CN(C(=O)c2cc3c(s2)CCC3)C1 (centres undefined)	0.7%	0.5%	?	-14.1%	-18.3%	14.7%
SMILES	NPC1 prom act	Rab9 promoter act	ELG1 repair inh	SMN2 splice enh	FLuc modulator	ELG1 genotoxic
O=C(O)Cn1cc(/C=c2/sc3nc4ccccc4n3c2=O)c2ccccc21	-0.6%	-2.9%	?	16.6%	10.7µM*	0.1%
O=c1[nH]c2ccccc2nc1CCc1ccccc1	?	3.16µM*	?	?	-8.6%	?
O=C(N/N=C\c1cccc([N+](=O)[O-])c1O)C1COc2ccccc2O1 (centres undefined)	5.7%	-4.8%	7.7%	15.5%	19µM*	2.2%
COC(=O)N/N=C\C=C\c1ccc2c(c1)OCO2	3.98µM*	3.55µM*	6.3%	6.5%	15.1µM*	1.5%
O=C(Oc1ccccc1/C=C\C(=O)c1cc2ccccc2o1)c1ccccc1	3.98µM*	3.16µM*	?	?	16.9µM*	?
CCN(CC)S(=O)(=O)c1cc(NC(=O)C(C)N(C)CC(=O)Nc2c(C)cccc2C)ccc1C (centres undefined)	-3.4%	-4.7%	20.6µM*	-0.9%[1.84 µM]	1.0%	-4.6%
COc1ccc(CNS(=O)(=O)c2cc(-c3cc(C)no3)ccc2C)cc1OC	-2.2%	-0.7%	23.1µM*	/	-1.2%	-1.0%[9.26 µM]
COc1cc(OC)cc(C(=O)N[C@H](C(=O)OCC(=O)Nc2cccc(F)c2)C(C)C)c1	-0.2%	-6.1%	?	-10.8%	0.6%	-4.3%
CCC(C)(C)NC(=O)C(c1ccc(F)cc1)N(Cc1ccccc1)C(=O)c1cnccn1 (centres undefined)	-0.5%	1.4%	-6.4%	5.0%	-2.8%	-1.6%
COc1ccc(CCNC(=O)c2ccc(CNS(=O)(=O)c3cc(C)ccc3C)cc2)cc1OC	-2.4%	-0.5%	20.6µM*	-10.9%	1.6%	-10.6%
COC(=O)C(Cc1ccc(O)cc1)NC(=O)C12CC3CC(CC(C3)C1)C2 (centres undefined)	-3.0%	0.6%	5.3%	-4.5%	-7.8%	0.0%
COc1ccc(/C=N/Nc2nc(C(=O)O)cs2)cc1	?	?	?	/	0.675µM*	5.8%
O=C(COc1ccc2ccc(=O)oc2c1)Nc1ccc2c(c1)OCCO2	2.3%	27.0%	2.1%	11.9%	9.53µM*	7.9%
CCOC(=O)c1c(C2CC2)csc1NC(=O)COC(=O)c1ccc[n+]([O-])c1	-1.4%	11.3%	11.6%	-7.7%	0.1%	1.1%
C=CC[C@@H](CC(=O)N(CCO)Cc1ccccc1)C(=O)NC[C@@H](OC(=O)[C@@H](CC=C)Cc1ccc(F)cc1)c1ccccc1	/	/	?	/	/	-10.2%
COc1ccccc1OCCCCOc1ccccc1F	25.3%	27.1%	?	-9.3%	13.5µM*	7.8%
CCC[n+]1c(C)sc2c(OC)ccc(OC)c21	-4.6%	-3.0%	10.4%	/	-3.9%	4.1%
O=C(CSc1nccn1-c1ccccc1)NO	-0.3%	2.0%	6.2%	-3.5%	-0.3%	0.5%
Cc1ccc(NC(=O)CSc2nnc(NC(=O)C3CC3)s2)cc1	1.4%	4.2%	16.1%	/	-0.1%	?
COc1ccc(NC(=O)NCCN2CCCCC2)cc1	3.1%	-4.4%	4.5%	/	6.3%	4.1%
O=C(Nc1ccc(Cl)c(S(=O)(=O)N2CCOCC2)c1)C1=NN(c2ccccc2)C(=O)CC1	/	/	29.1µM*	/	/	-1.5%
Cc1ccc(/C=C/C(=O)c2ccc(O)cc2)cc1	19.1%	?	?	/	2.13µM*	17.1%
